Experimental data taken from PubChem BioAssay AID1347418 (Sanford-Burnham Center for Chemical Genomics, 2020).
Hit rate of the full screen: of about 1,300 compounds, about 750 (58%) were called active. This is one part of the list. Unmarked numbers belong to inactive results.

Target: Sulfhydryl oxidase 1 (Homo sapiens) (UniProt O00391)
Assay: inhibition of human sulfhydryl oxidase QSOX1 – biochemical, ROS-Glo H2O2 luminescence, HTS, primary screen (AID 1347418)
Conditions: recombinant QSOX1, ROS-Glo H2O2 luminescence; at 12.5 µM; active compounds read high; active = any value above zero

Sulfhydryl oxidase 1 (Homo sapiens), sequence (O00391 whole entry, looked up): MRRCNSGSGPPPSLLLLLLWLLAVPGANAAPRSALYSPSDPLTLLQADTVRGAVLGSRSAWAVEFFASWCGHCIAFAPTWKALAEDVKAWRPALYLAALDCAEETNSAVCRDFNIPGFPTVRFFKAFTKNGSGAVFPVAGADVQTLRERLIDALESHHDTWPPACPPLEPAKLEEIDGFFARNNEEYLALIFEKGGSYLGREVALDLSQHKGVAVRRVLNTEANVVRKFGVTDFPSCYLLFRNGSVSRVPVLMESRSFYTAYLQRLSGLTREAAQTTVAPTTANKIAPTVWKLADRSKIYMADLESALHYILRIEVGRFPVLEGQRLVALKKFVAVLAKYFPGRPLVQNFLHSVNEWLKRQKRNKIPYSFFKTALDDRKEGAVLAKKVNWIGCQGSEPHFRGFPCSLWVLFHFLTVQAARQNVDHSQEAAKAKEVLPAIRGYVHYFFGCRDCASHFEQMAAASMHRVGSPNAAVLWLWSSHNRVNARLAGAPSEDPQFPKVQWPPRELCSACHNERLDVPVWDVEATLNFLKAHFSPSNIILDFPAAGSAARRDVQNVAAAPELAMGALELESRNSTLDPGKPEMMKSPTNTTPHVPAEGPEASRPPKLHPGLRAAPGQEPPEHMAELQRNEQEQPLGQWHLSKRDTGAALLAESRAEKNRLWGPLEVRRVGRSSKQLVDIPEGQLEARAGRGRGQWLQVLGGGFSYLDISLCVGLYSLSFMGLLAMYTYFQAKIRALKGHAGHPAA

SMILES	inhibition
Oc1ccc(C2CNCc3sccc32)cc1O (stereo not given)	15.7% (active)
CN1C2CCC1CC(OC(=O)C(CO)c1ccccc1)C2 (stereo not given)	3% (active)
CN1CCN(CCCN2c3ccccc3Sc3ccc(Cl)cc32)CC1	46.5% (active)
CC1CCN(CC[C@H]2CCCN2S(=O)(=O)c2cccc(O)c2)CC1	-3.7%
COc1cc2c(cc1O)CC[C@@H]1[C@@H]2CC[C@]2(C)[C@@H](O)CC[C@@H]12	36% (active)
N=c1nc(N2CCCCC2)cc(N)n1O	1% (active)
CC(C)(C)NCC(O)c1cc(O)cc(O)c1 (stereo not given)	-2%
c1ccc(C2CN3CCSC3=N2)cc1 (stereo not given)	0.3% (active)
CSc1ccccc1N1CCN(CCCCCC(=O)NC2CCCc3ccccc32)CC1 (stereo not given)	-1.2%
CC(C)(C)NCC(O)COc1cccc2[nH]c(=O)[nH]c12 (stereo not given)	0.2% (active)
NC1(C(=O)O)CCCCC1	-3.9%
C=C1C(=O)O[C@@H]2[C@H]3O[C@]3(C)CCC=C(C)CC[C@@H]12	0.5% (active)
COc1ccccc1N1CCN(CC(O)COc2cccc3ccccc23)CC1 (stereo not given)	8.9% (active)
CCCn1c(=O)c2[nH]c(C3CCCC3)nc2n(CCC)c1=O	2.3% (active)
N[C@@H](Cc1ccc(F)cc1)C(=O)O	0.8% (active)
CC#CCOC(=O)c1c(C)nc2sc3c(c2c1N)CCC(O)C3 (stereo not given)	1.6% (active)
NCCS	3.5% (active)
O=C(O)CCCC[C@@H]1CCSS1	-2.4%
CN(C)CCCN1c2ccccc2Sc2ccc(C(F)(F)F)cc21	24.1% (active)
O=C1NC(=O)/C(=C/c2ccc(-c3ccc(F)cc3O)o2)S1	27.2% (active)
CC(C)NCC(O)c1cc(O)cc(O)c1 (stereo not given)	-2.6%
CC(C)C(=O)Nc1ccc([N+](=O)[O-])c(C(F)(F)F)c1	6.8% (active)
O=C(O)CCC(=O)N1CCCC1C(=O)O (stereo not given)	4.1% (active)
COc1ccccc1N1CCN(CCN(C(=O)c2ccc(F)cc2)c2ccccn2)CC1	7.1% (active)
NNCCc1ccccc1	-0.4%

SMILES	inhibition
N[C@H](CCCP(=O)(O)O)C(=O)O	-1.3%
O=C1Cc2cc(CCN3CCN(c4nsc5ccccc45)CC3)c(Cl)cc2N1	8.8% (active)
Nc1nc(N)c(N=O)c(OCC2CCCCC2)n1	20.8% (active)
CC(C)NC[C@H](O)COc1cccc2ccccc12	-2.1%
O[Si](CCCN1CCCCC1)(c1ccc(F)cc1)C1CCCCC1 (stereo not given)	-3.8%
O=C(O)c1cc([N+](=O)[O-])ccc1NCCCc1ccccc1	2.3% (active)
COc1ccc(/C=C2\COc3ccc(C)cc3C2=O)cc1O	-1.7%
CC(C)NNC(=O)c1ccncc1	1.1% (active)
Nc1ncnc2c1nc(Sc1ccc(Cl)cc1)n2C1OC2COP(=O)(O)O[C@@H]2[C@@H]1O (stereo not given in full)	1.8% (active)
CC(C)(C)c1ccc(C(O)CCCN2CCC(C(O)(c3ccccc3)c3ccccc3)CC2)cc1 (stereo not given)	-4%
C[C@]12CC[C@@H]3c4ccc(O)cc4C[C@@H](CCCCCCCCCS(=O)CCCC(F)(F)C(F)(F)F)[C@H]3[C@@H]1CC[C@@H]2O (stereo not given in full)	-4.8%
O=C1CC2(CCCC2)CC(=O)N1CCCCN1CCN(c2ncccn2)CC1	1.2% (active)
O=C(O)c1ccccc1Nc1ccccc1	42.7% (active)
NC(=O)c1cc[n+](CC2=C(C(=O)O)N3C(=O)[C@@H](NC(=O)[C@@H](c4ccccc4)S(=O)(=O)[O-])[C@H]3SC2)cc1	-1%
CN1CCN(c2nc3cc(C(F)(F)F)ccc3n3cccc23)CC1	6.5% (active)
O=C(O)CN(CCOCCOCCN(CC(=O)O)CC(=O)O)CC(=O)O	-5.4%
N[C@@H](CCC(=O)N[C@H](CSN=O)C(=O)NCC(=O)O)C(=O)O	-4.8%
C[C@H](NC(=O)/C(C#N)=C/c1ccc(O)c(O)c1)c1ccccc1	24.4% (active)
Oc1ccc(/C=C/c2cc(O)cc(O)c2)cc1	23.2% (active)
Cc1scc2c1N(C(=O)CN1CCN(C)CC1)c1ccccc1NC2=O	1.4% (active)
CC(=O)Oc1ccccc1C(=O)O	0.3% (active)
CNC[C@H](O)c1cccc(O)c1	-3.5%
O=C(Nc1ccc([N+](=O)[O-])cc1Cl)c1cc(Cl)ccc1O	8% (active)
COC1(C2=NCCN2)COc2ccccc2O1 (stereo not given)	3.2% (active)
NCCC1CCCC(CCN)N1 (stereo not given)	-5.7%
